The structures appear in SMILES notation. Records with an inconclusive call do not appear. Unmarked numbers belong to inactive results. Calls of active or inactive are those of the source. Unless noted, calls come from the whole dose curve; as a rule, active = well fitted curve in the direction sought with a large enough effect; inconclusive = small, poorly fitted or top-dose-only effect, or another doubt; inactive = no such curve, though single readings can be large; an effect the other way counts as inactive or inconclusive.

Assay [1] can be described thus: qHTS Assay for Modulators of Human Peripheral Myelin Protein 22 (PMP22) Expression/Activity (AID 1967; active = well fitted curve in the direction sought with a large enough effect in the signal ratio; the % refers to the signal ratio;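 note: 0% = untreated cells and 100% end not stated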). The method in brief: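 Quantitative HTS in a mouse Schwann cell line expressing dual click beetle luciferases: Pmp22 promoter (green) and control EF-alpha promoter (red). After 24h treatment, corrected green/red signal ratio gave %Activity relative to untreated cells.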
Background: Quantitative high-throughput screening tests each substance at several concentrations.

Assay [2] addresses Ferritin light chain (Equus caballus) (UniProt P02791). In words: qHTS Validation Assay for Identification of Novel General Anesthetics (AID 2323). Note: series mostly up to about 77 µM; % is set by controls: 0 for no effect and ±100 for the full control effect. An outline of the steps: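 Apoferritin from horse spleen (10 uM) was mixed with 1-aminoanthracene at 50% saturation in PBS, then compounds were added. After 10 min at room temperature, fluorescence was read (ex 380 nm, em 535 nm) and normalized to free-probe and complex controls.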

The target of assay [3] is RecQ-like DNA helicase BLM (Homo sapiens) (UniProt P54132). The assay can be described thus: qHTS Validation Assay for Inhibitors of Bloom's syndrome helicase (BLM) (AID 2364).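 Note: plate controls were DMSO vehicle for no effect and enzyme-free control for full effect.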 An outline of the steps:
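BLM 50 nM in 25 mM Tris-HCl pH 8.0, 5 mM NaCl, 2 mM MgCl2, 1 mM DTT, 0.01% Tween-20, 2.5 ug/ml poly(dI-dC); 15 min cpd preinc, RT. Start: 200 nM forked DNA + 2 mM ATP (final). TAMRA read, 2 reads 2 h apart.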

A short description of assay [4]: Validation screen for small molecules that induce DNA re-replication in MCF 10A normal breast cells (AID 463097). Note: 0% is about no effect; nearly all actives have a fitted effect of over 60% in size. The method in brief: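 DNA re-replication was detected as a rise in nuclei with elevated Hoechst fluorescence after a 48 hr compound exposure of MCF 10A cells at 37 C.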
A short description of assay [5]: Quantitative high throughput screen for delayed death inhibitors of the malarial parasite plastid, 48 hour incubation (AID 488752). Note: nearly all actives have a fitted effect of over 65% in size. Note: potency is the fitted concentration of half-maximal effect. An outline of the steps: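 Erythrocytes infected with firefly luciferase-expressing P. falciparum (2% hematocrit, 0.1% parasitemia) cultured with compound for 48 h at 37 C, 5% CO2, in RPMI 1640/0.5% Albumax. Growth inhibition read as loss of luminescence.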

The nature of assay [6]: Validation screen for small molecules that induce DNA re-replication in SW480 colon adenocarcinoma cells (AID 504364). Note: 0% is about no effect. An outline of the steps:
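SW480 cells (250/well) exposed 48 h at 37 C, 5% CO2, then Hoechst-stained 40 min. Nuclear DNA content imaged by fluorescence scanning (405 nm excitation, 500-530 nm emission); re-replication scored as increased nuclei with elevated intensity.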

Assay [7] is described as follows: NCATS anti-infectives library activity on HEK293 viability as a counter-qHTS vs the C. elegans viability qHTS (AID 1745854).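 Note: HEK293 cells exposed to compounds for 24 hr before the viability read; % is set by controls: 0 for no effect and ±100 for the full control effect.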 The method in brief:
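HEK293 cells (1,500/well) exposed 24 hr at 37C to 1:5 titrations, up to 41.7 uM final; counter-screen to a C. elegans viability qHTS. Viability by CellTiter-Glo luminescence after 10 min at room temperature; digitonin as control.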

Assay [8] deals with Endonuclease 4 (Escherichia coli (strain K12)) (UniProt P0A6C1). The assay can be described thus: Counterscreen for APE1 Inhibitors: qHTS Validation Assay for Inhibitors of Endonuclease IV (AID 1708). Note: % is set by controls: 0 for no effect and ±100 for the full control effect. An outline of the steps:
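Concentration-response counterscreen run identically to the APE1 assay: 15 min room-temperature preincubation of 2 nM enzyme with compound, reaction started with 50 nM quenched abasic DNA, progress taken from kinetic fluorescence.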
In general terms: Counterscreens check selectivity or assay interference.

A short description of assay [9]: qHTS for differential inhibitors of proliferation of Plasmodium falciparum line GB4 (AID 1816).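 Note: parasite growth measured after 72 h incubation.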 Note: potency is the fitted concentration of half-maximal effect. Conditions: Potency: Plasmodium falciparum GB4 proliferation inhibition.
Assay [10] is described as follows: qHTS for differential inhibitors of proliferation of Plasmodium falciparum line D10 (AID 1877).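 Note: parasites grown with compound for 72 h before DNA staining.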 Note: potency is the fitted concentration of half-maximal effect.
A short description of assay [11]: qHTS for differential inhibitors of proliferation of Plasmodium falciparum line 7G8 (AID 1815).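 Note: parasite growth measured after three days of incubation.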 Note: potency is the fitted concentration of half-maximal effect.
Assay [12] can be described thus: qHTS Assay for Identification of Small Molecule Agonists for Hypoxia Response Element Signaling Pathway (AID 914; active = well fitted activation curve with a large enough effect in the signal ratio, with a control signal flat, not every such curve was filed as active; the % refers to the signal ratio; note: potency is the fitted concentration of half-maximal effect; for activation: % of control where 0% means no effect). To be noted: ME-180 (cervical carcinoma) HRE-bla reporter, beta-lactamase ratio, CoCl2, 17 h; activation: hits give high values. An outline of the steps:
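HRE-bla ME-180 cells with beta-lactamase reporter under hypoxia response element, compounds with EC50 CoCl2 for 17 hours at 37 C. CCF4 substrate, 460nm/530nm emission ratio gave %Activity; AC50 from titration series.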

Ferritin light chain (Equus caballus), sequence (P02791 2-175 limits assumed): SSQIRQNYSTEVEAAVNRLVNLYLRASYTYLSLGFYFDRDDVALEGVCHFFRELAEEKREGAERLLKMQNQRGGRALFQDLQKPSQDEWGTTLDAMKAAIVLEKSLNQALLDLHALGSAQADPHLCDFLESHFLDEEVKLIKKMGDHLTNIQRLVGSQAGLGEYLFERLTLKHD
RecQ-like DNA helicase BLM (Homo sapiens), sequence (P54132 whole entry, looked up): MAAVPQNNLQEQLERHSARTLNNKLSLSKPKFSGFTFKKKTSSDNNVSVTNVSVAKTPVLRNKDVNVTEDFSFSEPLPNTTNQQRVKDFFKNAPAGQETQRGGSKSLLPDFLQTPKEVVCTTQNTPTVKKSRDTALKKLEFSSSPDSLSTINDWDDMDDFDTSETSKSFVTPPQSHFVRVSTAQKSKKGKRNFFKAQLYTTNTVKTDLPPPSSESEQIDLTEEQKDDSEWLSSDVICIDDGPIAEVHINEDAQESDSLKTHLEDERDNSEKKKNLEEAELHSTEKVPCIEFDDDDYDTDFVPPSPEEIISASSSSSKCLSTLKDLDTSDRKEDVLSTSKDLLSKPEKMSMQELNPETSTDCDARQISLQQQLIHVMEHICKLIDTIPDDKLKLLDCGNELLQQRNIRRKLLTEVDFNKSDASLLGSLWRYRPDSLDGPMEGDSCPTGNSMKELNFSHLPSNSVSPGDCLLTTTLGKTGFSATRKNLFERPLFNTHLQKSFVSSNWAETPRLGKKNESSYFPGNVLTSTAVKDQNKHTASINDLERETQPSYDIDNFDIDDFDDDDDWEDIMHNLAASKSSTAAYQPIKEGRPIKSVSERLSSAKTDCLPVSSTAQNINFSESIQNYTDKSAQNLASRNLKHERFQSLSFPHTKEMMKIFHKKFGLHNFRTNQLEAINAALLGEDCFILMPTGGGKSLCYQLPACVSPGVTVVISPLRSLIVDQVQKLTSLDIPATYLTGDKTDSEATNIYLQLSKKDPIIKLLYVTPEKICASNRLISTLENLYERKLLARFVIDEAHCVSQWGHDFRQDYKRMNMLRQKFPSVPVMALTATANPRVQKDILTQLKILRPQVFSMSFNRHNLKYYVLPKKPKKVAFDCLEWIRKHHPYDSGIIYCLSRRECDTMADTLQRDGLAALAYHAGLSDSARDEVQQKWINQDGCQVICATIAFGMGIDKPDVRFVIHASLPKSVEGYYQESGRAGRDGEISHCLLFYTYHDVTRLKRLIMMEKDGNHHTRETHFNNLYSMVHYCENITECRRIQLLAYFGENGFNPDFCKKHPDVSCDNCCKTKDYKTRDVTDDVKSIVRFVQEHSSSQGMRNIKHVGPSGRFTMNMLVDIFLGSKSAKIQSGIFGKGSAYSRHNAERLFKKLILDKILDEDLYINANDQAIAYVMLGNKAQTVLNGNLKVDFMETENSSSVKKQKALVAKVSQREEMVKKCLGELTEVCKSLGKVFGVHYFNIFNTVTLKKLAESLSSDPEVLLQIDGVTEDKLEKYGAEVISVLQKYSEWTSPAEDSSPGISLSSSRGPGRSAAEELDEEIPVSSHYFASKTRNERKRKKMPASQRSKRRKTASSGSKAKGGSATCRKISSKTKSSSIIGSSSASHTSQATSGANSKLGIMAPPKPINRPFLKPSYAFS

For the compound `Nc1ncnc2c1ncn2[C@@H]1O[C@H](COP(=O)(O)OP(=O)(O)OP(=O)(O)OP(=O)(O)OC[C@@H]2O[C@H](n3cnc4c(N)ncnc43)[C@@H](O)[C@@H]2O)[C@H](O)[C@H]1O`, the compound was called inactive in assay [1], in assay [2], in [3], in assay [4] and in assay [6]. Further, the Potency entry in assay [5] is “inactive”.
In the case of `COc1ccc(/C=C/C(=O)O)cc1OC`, the compound was called inactive in assay [7].
For the compound `Nc1ncnc2c1nc(Br)n2C1O[C@H]2COP(=O)(O)O[C@@H]2C1O` (some centres not stated), the result in [8], in assay [2], in assay [3], in assay [4] and in assay [6] was inactive. For the same compound, in [9], the Potency is 12600 nM (active). The Potency result in [5] is “inactive”.
As for `C[C@@H](Oc1ccc(Oc2cnc3ccc(Cl)cc3n2)cc1)C(=O)O`, the call in [8] and in assay [3] was inactive. Further, the Potency result in [10] and in assay [5] was “inactive” each time.
With `CCCC1O[C@@H]2C[C@H]3[C@@H]4CCC5=CC(=O)C=C[C@]5(C)C4[C@@H](O)C[C@]3(C)[C@]2(C(=O)CO)O1` (some centres not stated), the outcome in [8], in assay [2], in assay [4] and in [6] was inactive. Moreover, the Potency in [11] is 2240 nM (active); in assay [9], 3160 nM (active); in [10], 11200 nM (active); in assay [5] it was 10400 nM (active).
On to `NC(=NCc1ccc(Cl)c(Cl)c1)NC(=O)c1nc(Cl)c(N)nc1N`, for which the Potency in [11] is 562 nM (active); in assay [9] it was 891 nM (active); in assay [10] it was 398 nM (active); in [5], 370 nM (active). For the same compound, the compound was classed as inactive in [2] and in assay [3].
Regarding `CC(C)=CCC/C(C)=C/CC/C(C)=C/CC/C(C)=C/CC/C(C)=C/CC/C(C)=C/CC/C(C)=C/CC/C(C)=C/CC/C(C)=C/CO`, the compound was classed as inactive in [7].
`C[n+]1cccc(C(=O)[O-])c1`: in [7], the call was inactive.
`CNC(=O)[C@H]1O[C@@H](n2cnc3c(N)ncnc32)[C@H](O)[C@H]1O`: the call in assay [8], in assay [1], in assay [2], in assay [4] and in assay [6] was inactive. The Potency entry in [11], in [9], in [10] and in [5] was “inactive” throughout.
Turning to `O=c1c(-c2ccc(F)cc2)nc2cnc(N3CCNCC3)nc2n1Cc1cccs1`, the Potency in assay [12] is 2510 nM (active).
With `CN1CCN(c2ncc3ncc(=O)n(Cc4ccc(F)cc4)c3n2)CC1`, the activation in assay [12] was -5.68%.
Regarding `COCCn1c(=O)c(-c2cccs2)nc2cnc(N3CCN(C)CC3)nc21`, in [12], the Potency is 2510 nM (active).
With `CN1CCN(c2ncc3nc(-c4ccccc4)c(=O)n(C4CC4)c3n2)CC1`, the Potency in assay [12] was 3980 nM (active).

These data come from PubChem BioAssay (NCATS).
